86 sequences from the supplement of paper PMC4166925 can be followed below.

± gives the standard deviation of the averaged measurements. Over roughly 33,000 sequences, “E-score (dimensionless, -0.5 to 0.5)” has its median near -0.046; the highest 2% begin near 0.36. What follows is part of a selection rich in the highest values, with near analogues and random picks from the rest.
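Further: protein at 200 nM in PBS on universal double-stranded arrays.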

The test system of this assay is T1, SpTbr T-box DNA-binding domain (GST fusion).
T1 sequence: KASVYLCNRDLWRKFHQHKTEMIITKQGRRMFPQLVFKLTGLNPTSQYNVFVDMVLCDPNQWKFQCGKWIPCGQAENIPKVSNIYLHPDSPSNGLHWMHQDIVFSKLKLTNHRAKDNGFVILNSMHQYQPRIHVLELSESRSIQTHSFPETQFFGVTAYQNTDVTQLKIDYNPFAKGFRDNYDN
Put plainly: PBM E-score of 8-mer (E-score (dimensionless, -0.5 to 0.5)); Tbr is Tbrain of the sea star Patiria miniata (Pm) or the sea urchin Strongylocentrotus purpuratus (Sp); higher = stronger binding preference. The note with it: the construct has about 5 more residues each side. As to the method: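 Universal protein-binding microarray (Agilent AMADID 016060, 60-bp probes with a 35-bp variable region) incubated with 200 nM GST-fused Strongylocentrotus purpuratus Tbr T-box DNA-binding domain (residues 362-554) in PBS pH 7.5. Scored for every ungapped 8-mer (given with its reverse complement) as E-score (range -0.5 to 0.5; >0.45 counts as bound) and Z-score of median probe intensity. Two replicate arrays (datasets 1 and 2).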
For the sequence AACCACTT, the “PBM E-score of 8-mer” value is -0.0435 ± 0.018.

For AAAGGTAC, the “PBM E-score of 8-mer” value was -0.0923 ± 0.05.

As to GACAACAC, the “PBM E-score of 8-mer” value amounted to 0.385 ± 0.0048.

As for AGCAGAGA, the “PBM E-score of 8-mer” value is -0.259 ± 0.039.

For the sequence CTGTCAGA, the “PBM E-score of 8-mer” value is 0.207 ± 0.025.

For the sequence ACTTAAGT, the “PBM E-score of 8-mer” value was -0.0767 ± 0.13.

On to AATGTGTC, for which the “PBM E-score of 8-mer” value worked out at 0.413 ± 0.012.

In the case of CGCAAGGA, the “PBM E-score of 8-mer” value was -0.051 ± 0.018.

Turning to AGCTGCCA, the “PBM E-score of 8-mer” value stood at 0.111 ± 0.099.

As to ATCAGGAC, the “PBM E-score of 8-mer” value was determined as -0.3 ± 0.086.

Consider ATAGTGTA, for which the “PBM E-score of 8-mer” value was 0.0763 ± 0.038.

As to ACGAGGTG, the “PBM E-score of 8-mer” value was determined as 0.419 ± 0.019.

In the case of CCGCCTCG, the “PBM E-score of 8-mer” value is -0.0478 ± 0.058.

As for CTCTCCAC, the “PBM E-score of 8-mer” value came out at 0.0528 ± 0.073.

Turning to AAGTGACC, the “PBM E-score of 8-mer” value was 0.233 ± 0.041.

On to CCTCGCAC, for which the “PBM E-score of 8-mer” value was 0.396 ± 0.032.

As for ACACTTCG, the “PBM E-score of 8-mer” value was found to be 0.409 ± 0.0085.

As to ACAAGAGG, the “PBM E-score of 8-mer” value was -0.0502 ± 0.064.

As for AAAACTCC, the “PBM E-score of 8-mer” value is -0.156 ± 0.054.

For the sequence ACACTCAC, the “PBM E-score of 8-mer” value came out at 0.366 ± 0.004.

On to GAGTGTCC, for which the “PBM E-score of 8-mer” value amounted to 0.0603 ± 0.01.

Turning to ACGCGTGA, the “PBM E-score of 8-mer” value is 0.407 ± 0.0058.

Consider TCTGTCAA, for which the “PBM E-score of 8-mer” value came out at 0.109 ± 0.046.

In the case of CGAGTTAA, the “PBM E-score of 8-mer” value is 0.193 ± 0.008.

With CCATGCGC, the “PBM E-score of 8-mer” value was -0.0395 ± 0.1.

Take CGCGAACC: the “PBM E-score of 8-mer” value was determined as 0.375 ± 0.013.

As to AGTTCTGA, the “PBM E-score of 8-mer” value was found to be -0.131 ± 0.043.

Take AGTGTGTG: the “PBM E-score of 8-mer” value is 0.36 ± 0.023.

With AAGTGCGT, the “PBM E-score of 8-mer” value was 0.203 ± 0.018.

CTGGCCCC: the “PBM E-score of 8-mer” value is -0.113 ± 0.035.

With ATACCTGC, the “PBM E-score of 8-mer” value was determined as -0.0105 ± 0.0085.

Regarding GAGTGCGA, the “PBM E-score of 8-mer” value came to 0.411 ± 0.021.

GAGCCAGC: the “PBM E-score of 8-mer” value was determined as 0.0706 ± 0.066.

As to CACCTACA, the “PBM E-score of 8-mer” value is 0.371 ± 0.014.

Turning to CCCCTACG, the “PBM E-score of 8-mer” value was -0.185 ± 0.019.

With ACGATCTC, the “PBM E-score of 8-mer” value was determined as 0.0369 ± 0.034.

Take CGGTGTCA: the “PBM E-score of 8-mer” value was 0.398 ± 0.02.

On to CGGTGTGA, for which the “PBM E-score of 8-mer” value was 0.456 ± 0.0098.

For the sequence AGGGGGTG, the “PBM E-score of 8-mer” value is 0.269 ± 0.055.

AGCATTAT: the “PBM E-score of 8-mer” value was 0.00754 ± 0.061.

For the sequence ATACTAGA, the “PBM E-score of 8-mer” value stood at -0.222 ± 0.11.

In the case of CTCGGCCC, the “PBM E-score of 8-mer” value was -0.0368 ± 0.041.

Regarding ATGAGAAC, the “PBM E-score of 8-mer” value was -0.0381 ± 0.053.

For the sequence AACACGTC, the “PBM E-score of 8-mer” value was 0.372 ± 0.009.

On to TATTCGCA, for which the “PBM E-score of 8-mer” value turned out to be 0.369 ± 0.0054.

For the sequence AGAAGGTA, the “PBM E-score of 8-mer” value is -0.167 ± 0.031.

On to CTGTTAAA, for which the “PBM E-score of 8-mer” value is 0.231 ± 0.041.

With ACGTGCGG, the “PBM E-score of 8-mer” value was 0.206 ± 0.011.

For GTCAACAC, the “PBM E-score of 8-mer” value amounted to 0.434 ± 0.0065.

Consider AGTGTTAC, for which the “PBM E-score of 8-mer” value came to 0.3741 ± 0.0036.

Turning to ACATAGGT, the “PBM E-score of 8-mer” value was 0.221 ± 0.02.

Turning to CCCACCCG, the “PBM E-score of 8-mer” value came out at 0.0685 ± 0.054.

As to GAATTTCA, the “PBM E-score of 8-mer” value was 0.056 ± 0.018.

For the sequence CGTGTCAC, the “PBM E-score of 8-mer” value turned out to be 0.362 ± 0.034.

AGTGATAA: the “PBM E-score of 8-mer” value was 0.278 ± 0.067.

For AGAGCCAG, the “PBM E-score of 8-mer” value was found to be 0.0237 ± 0.035.

As to AAAGTGTC, the “PBM E-score of 8-mer” value is 0.39331 ± 0.00039.

For CAAGAACG, the “PBM E-score of 8-mer” value was -0.267 ± 0.011.

For the sequence ACGTTAAC, the “PBM E-score of 8-mer” value was determined as 0.255 ± 0.013.

GAGTTGGA: the “PBM E-score of 8-mer” value is -0.0967 ± 0.023.

On to ACGAACCG, for which the “PBM E-score of 8-mer” value was 0.192 ± 0.063.

Turning to ACTGGCCA, the “PBM E-score of 8-mer” value stood at 0.0049 ± 0.016.

As to GTGTGTTA, the “PBM E-score of 8-mer” value was determined as 0.318 ± 0.021.

With ACCCCCTC, the “PBM E-score of 8-mer” value was -0.0672 ± 0.037.

Turning to AGTCGCAA, the “PBM E-score of 8-mer” value came to 0.132 ± 0.0059.

For the sequence ATACAGAC, the “PBM E-score of 8-mer” value was -0.0432 ± 0.019.

ATGCTCTG: the “PBM E-score of 8-mer” value was -0.168 ± 0.038.

Consider CGCGCGCC, for which the “PBM E-score of 8-mer” value came to 0.173 ± 0.064.

For TCTGACAA, the “PBM E-score of 8-mer” value came out at -0.0245 ± 0.056.

Regarding AGGGTGCG, the “PBM E-score of 8-mer” value turned out to be 0.402 ± 0.01.

As to GTGGTGCA, the “PBM E-score of 8-mer” value is 0.0312 ± 0.0088.

CACCTTAA: the “PBM E-score of 8-mer” value was found to be 0.387 ± 0.004.

Take GATCTCAC: the “PBM E-score of 8-mer” value was determined as 0.371 ± 0.02.

On to AGTGTTAA, for which the “PBM E-score of 8-mer” value was determined as 0.436 ± 0.021.

ACGCCAAC: the “PBM E-score of 8-mer” value came out at 0.144 ± 0.021.

In the case of GGACACAC, the “PBM E-score of 8-mer” value came to 0.0866 ± 0.0081.

Take GTGTGCTA: the “PBM E-score of 8-mer” value is 0.268 ± 0.025.

On to AGCAAAAT, for which the “PBM E-score of 8-mer” value worked out at -0.0958 ± 0.067.

Turning to TGCAAGAA, the “PBM E-score of 8-mer” value was -0.0626 ± 0.014.

As to CGATGTCA, the “PBM E-score of 8-mer” value is 0.1339 ± 0.00055.

Regarding ACGTTCAG, the “PBM E-score of 8-mer” value stood at -0.122 ± 0.029.

As for GACCTCTA, the “PBM E-score of 8-mer” value was -0.234 ± 0.033.

For GAATCAGC, the “PBM E-score of 8-mer” value is -0.196 ± 0.017.

Consider TACCTATA, for which the “PBM E-score of 8-mer” value was -0.192 ± 0.0052.

On to ACTCGCGC, for which the “PBM E-score of 8-mer” value is 0.298 ± 0.038.

Consider GCGCTAAC, for which the “PBM E-score of 8-mer” value was 0.388 ± 0.007.
